This is an account of results in PubChem BioAssay.

Calls of active or inactive are those of the source.

For experiment [1], the system named is Human papillomavirus type 1a protein E7 (residues 44-93). Kind of experiment: small molecules binding HPV E7 44-93 – biochemical, small-molecule microarray, residues 44-93, 635 nm fluorescence, primary screen (AID 1108).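 Note: E7 fragment applied at 1 µg/mL in TBST for 1 h at 4 C; score combines spot fluorescence with its signal to noise ratio.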 Particulars: fluorescence 635 nm, higher = more signal.
A short description of experiment [2]: hepatitis C replication reporter changes, two-sided – Huh7 cells, luciferase reporter, HCV replication inhibitor project, primary screen (AID 1109).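 Note: huh7 hepatoma cells harbouring a luciferase neomycin HCV replicon reporter; luciferase luminescence as measure of HCV replicon replication; test concentration not given here.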 The following applies: Huh7 HCV replicon luciferase reporter, 48 h; higher = more signal. (Reporter assays use an easily measured gene product as a stand-in for the process of interest.)
In experiment [3] the target is Left-right determination factor 2 (Homo sapiens) (UniProt O00292). Briefly: small molecules binding LEFTY2 protein – biochemical, small-molecule microarray, 635 nm fluorescence scan, primary screen (AID 1110). The following applies: higher = more signal.
Left-right determination factor 2 (Homo sapiens), sequence (O00292 whole entry, looked up): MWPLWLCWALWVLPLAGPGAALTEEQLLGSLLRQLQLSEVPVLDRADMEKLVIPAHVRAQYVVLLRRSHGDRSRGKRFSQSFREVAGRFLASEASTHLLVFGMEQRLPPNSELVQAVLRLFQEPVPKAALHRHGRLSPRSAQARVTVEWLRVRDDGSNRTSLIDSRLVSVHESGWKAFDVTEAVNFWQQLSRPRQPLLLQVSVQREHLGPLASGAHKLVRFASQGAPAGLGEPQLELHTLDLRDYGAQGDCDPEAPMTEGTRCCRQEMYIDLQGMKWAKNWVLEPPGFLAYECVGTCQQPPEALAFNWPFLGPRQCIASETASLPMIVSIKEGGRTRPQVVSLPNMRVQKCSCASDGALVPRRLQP
The target in experiment [4] is Calmodulin-1 (Homo sapiens) (UniProt P0DP23). Kind of experiment: small molecules binding calmodulin-1 with EGTA – biochemical, small-molecule microarray, Cy5-labelled CALM1, profiling panel (AID 1111).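 Note: labelled calmodulin applied in Tris saline Tween buffer holding calcium plus EGTA and DTT.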 The following applies: Cy5-CALM1 binding fluorescence, higher = more signal.
For experiment [5] the target is unchanged. Briefly: small molecules binding Ca-loaded calmodulin-1 – biochemical, small-molecule microarray, Cy5-labelled CALM1, plus calcium, artefact control for SMM control-protein annotation, profiling panel (AID 1112).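 Note: score merges spot fluorescence with signal to noise from triplicate slides.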 The following applies: Cy5-CALM1 binding fluorescence, higher = more signal.
Experiment [6] can be described thus: probe aWnt5a binding to arrayed compounds – biochemical, biotinylated probe, 635/667 nm fluorescence, primary screen (AID 1113).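 Note: score merges 667 nm fluorescence intensity with signal-to-noise per printed feature.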 The following applies: small-molecule microarray, higher = more signal.
Experiment [7] can be described thus: probe aShh binding to arrayed compounds – biochemical, biotinylated probe, 635/667 nm fluorescence, primary screen (AID 1114).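 Note: probe is biotin-labelled aShh protein from a stem cell growth factor screen; measures binding of labelled protein to compounds printed on the slide; score merges feature fluorescence at 667 nm with signal-to-noise.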 Particulars: small-molecule microarray, higher = more signal.
Experiment [8] can be described thus: probe aNog binding to arrayed compounds – biochemical, biotinylated probe, 635/667 nm fluorescence, primary screen (AID 1115).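 Note: probe is biotinylated aNog protein used at 0.15 µg/mL for 1 h at 4 C; z-score combines 667 nm fluorescence of each spot with its signal to noise.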 Particulars: small-molecule microarray, higher = more signal.
Experiment [9] has as its target Torsin-1A-interacting protein 1 (Homo sapiens) (UniProt Q5JTV8). Briefly: compound microarray binding of lysate hLAP1 – cell lysate, small-molecule microarray, COS7 lysate, 635/667 nm fluorescence, primary screen (AID 1116). The following applies: 635 nm fluorescence, higher = more signal.
In experiment [10] the target is Alpha-bungarotoxin (Bungarus multicinctus) (UniProt P60615). Kind of experiment: compounds binding labelled alpha-BTX control protein – biochemical, small-molecule microarray, Alexa647 label, 635/667 nm fluorescence, artefact control for SMM control protein annotation, profiling panel (AID 1117). Particulars: alpha-BTX-A647 binding fluorescence, higher = more signal.
Alpha-bungarotoxin (Bungarus multicinctus), sequence (P60615 whole entry, looked up): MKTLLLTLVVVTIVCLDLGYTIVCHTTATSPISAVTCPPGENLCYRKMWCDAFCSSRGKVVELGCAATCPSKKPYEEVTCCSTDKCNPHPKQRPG

The target of a further experiment is Albumin (Bos taurus) (UniProt P02769). Briefly: compounds binding labelled BSA control protein – biochemical, small-molecule microarray, Alexa647 label, 635/667 nm fluorescence, artefact control for SMM control protein annotation, profiling panel (AID 1118).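 Note: score merges 667 nm emission intensity and signal-to-noise per printed compound spot.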 The following applies: BSA-A647 binding, fluorescence 635 nm, higher = more signal.
Albumin (Bos taurus), sequence (P02769 whole entry, looked up): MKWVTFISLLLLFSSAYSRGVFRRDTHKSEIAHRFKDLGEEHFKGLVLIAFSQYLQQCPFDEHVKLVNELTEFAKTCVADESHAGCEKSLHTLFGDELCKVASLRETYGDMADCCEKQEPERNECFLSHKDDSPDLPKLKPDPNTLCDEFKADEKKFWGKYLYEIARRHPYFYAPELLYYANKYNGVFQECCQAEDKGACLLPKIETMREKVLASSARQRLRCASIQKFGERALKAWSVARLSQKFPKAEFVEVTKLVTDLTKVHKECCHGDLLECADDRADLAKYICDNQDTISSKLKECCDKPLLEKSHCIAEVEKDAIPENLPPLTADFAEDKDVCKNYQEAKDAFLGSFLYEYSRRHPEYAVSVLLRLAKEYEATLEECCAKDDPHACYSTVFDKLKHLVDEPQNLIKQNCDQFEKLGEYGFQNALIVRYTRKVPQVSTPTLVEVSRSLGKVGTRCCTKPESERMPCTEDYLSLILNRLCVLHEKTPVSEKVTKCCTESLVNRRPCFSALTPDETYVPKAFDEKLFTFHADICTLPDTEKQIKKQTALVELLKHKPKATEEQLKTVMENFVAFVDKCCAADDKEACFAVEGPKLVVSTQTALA
Experiment [11] can be described thus: probe aXIP binding to arrayed compounds – biochemical, NeuroSMM set, 635/667 nm fluorescence, primary screen (AID 1119).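 Note: probe is the protein aXip251-270 applied at 1 µg/mL to compound-printed slides; binding of probe to printed compounds measured as 667 nm fluorescence plus signal to noise.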 The following applies: small-molecule microarray, higher = more signal, called active from +8 up or from −8 down.
A short description of experiment [12]: probe aNOTCH3 binding on compound microarray – biochemical, small-molecule microarray, 635/667 nm fluorescence, primary screen (AID 1120).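 Note: probe is a biotin-tagged antibody raised against NOTCH3 rather than NOTCH3 protein; score merges spot fluorescence near 667 nm with spot signal to noise.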 The following applies: higher = more signal.
Experiment [13] in a line: probe aNOTCH2 binding on compound microarray – biochemical, small-molecule microarray, 635/667 nm fluorescence, primary screen (AID 1121).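 Note: score merges feature fluorescence read at 667 nm with its signal to noise.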 The following applies: higher = more signal.
In experiment [14] the target is Carbonic anhydrase 2 (Homo sapiens) (UniProt P00918). Kind of experiment: compounds binding carbonic anhydrase 2 – biochemical, small-molecule microarray, Alexa647-labelled CAII, profiling panel (AID 1122). The following applies: CAII-A647 binding fluorescence, higher = more signal.
The nature of experiment [15]: COS7 lysate on small-molecule microarray, probe aHis, 635 nm (AID 1123).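 Note: z-score combines 667nm fluorescence intensity with signal-to-noise per printed compound spot.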 Particulars: COS7 cell lysate, fluorescence, higher = more signal.
The nature of experiment [16]: probe aLAP1 signal on lysate-treated microarray – cell lysate, small-molecule microarray, COS7 lysate, primary screen (AID 1124).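 Note: lysate comes from COS7 cells expressing LAP1 and is applied at 0.3 µg/mL; score merges spot fluorescence near 667 nm with signal-to-noise over triplicate slides.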 Particulars: probe aLAP1, fluorescence, higher = more signal.
The next experiment concerns Sam68 (KHDRBS1). Kind of experiment: compounds binding KHDRBS1 protein – biochemical, small-molecule microarray, 635 nm fluorescence, primary screen (AID 1125).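 Note: score merges 667 nm channel intensity with signal to noise over triplicate slides.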 The following applies: higher = more signal.
Experiment [17] has as its system Chordin-like protein 2 (CHRDL2). Kind of experiment: compounds binding chordin-like 2 – biochemical, small-molecule microarray, 635 nm fluorescence, primary screen (AID 1126).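 Note: printed compound slides probed with Chrdl2 protein at 4 µg/mL for 1 h at 4 C; score merges 667 nm emission intensity with signal to noise over three replicate slides.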 Particulars: fluorescence 635 nm, higher = more signal.
Experiment [18] has as its target Concanavalin-A (Canavalia ensiformis) (UniProt P02866). Kind of experiment: compounds binding concanavalin A lectin – biochemical, small-molecule microarray, Alexa647 label, 635 nm, artefact control for SMM control protein annotation, primary screen (AID 1127).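 Note: z combines 667 nm emission intensity with signal-to-noise across three replicate slides.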 The following applies: ConA-A647 binding fluorescence, higher = more signal.

Concanavalin-A (Canavalia ensiformis), sequence (P02866 whole entry, looked up): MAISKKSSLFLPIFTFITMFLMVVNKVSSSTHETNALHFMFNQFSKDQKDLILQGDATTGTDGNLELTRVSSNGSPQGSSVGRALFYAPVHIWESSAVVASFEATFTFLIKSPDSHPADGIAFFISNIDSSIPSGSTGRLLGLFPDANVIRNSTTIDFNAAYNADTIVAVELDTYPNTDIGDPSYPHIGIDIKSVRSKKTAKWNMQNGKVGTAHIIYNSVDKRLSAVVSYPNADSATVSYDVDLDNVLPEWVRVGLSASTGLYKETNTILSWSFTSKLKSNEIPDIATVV
Torsin-1A-interacting protein 1 (Homo sapiens), sequence (Q5JTV8 whole entry, looked up): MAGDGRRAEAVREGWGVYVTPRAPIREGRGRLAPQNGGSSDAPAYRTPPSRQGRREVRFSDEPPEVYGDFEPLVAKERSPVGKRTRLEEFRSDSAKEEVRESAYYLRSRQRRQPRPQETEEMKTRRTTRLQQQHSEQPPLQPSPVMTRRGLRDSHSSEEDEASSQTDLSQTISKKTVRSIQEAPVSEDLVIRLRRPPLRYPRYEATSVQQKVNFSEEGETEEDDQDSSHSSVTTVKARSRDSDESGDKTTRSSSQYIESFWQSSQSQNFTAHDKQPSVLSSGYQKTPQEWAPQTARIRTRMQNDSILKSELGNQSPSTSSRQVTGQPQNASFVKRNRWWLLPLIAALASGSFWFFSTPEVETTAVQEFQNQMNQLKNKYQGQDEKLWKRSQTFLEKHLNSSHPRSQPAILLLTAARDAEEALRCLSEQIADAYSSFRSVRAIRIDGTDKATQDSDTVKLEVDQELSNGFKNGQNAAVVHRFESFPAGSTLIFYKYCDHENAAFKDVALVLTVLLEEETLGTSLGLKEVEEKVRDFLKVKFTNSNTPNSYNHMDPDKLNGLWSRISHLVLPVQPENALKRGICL

`COc1cc(CO)ccc1OC(C)=O`: the composite z-score in [1] was 0.464; in experiment [3] it was 0.388; in [4], 0.0543; in experiment [5], -0.267; in [6] it was 0.127; in experiment [7], 0.0815. Moreover, the composite z-score in experiment [8] was -0.0615; in experiment [9], 0.47; in experiment [10], 0.298; with Albumin (Bos taurus), 0.344; in experiment [12] it was 0.262; in experiment [13], 0.0275. Also, the composite z-score is 0.112 in [14]; 0.329 in experiment [15]; 0.356 in [16]; 0.482 in the experiment with Sam68 (KHDRBS1); 0.689 in [17]; 0.687 in [18]. Besides, in experiment [2], the z-score was -0.147. Further, the composite Z-score in experiment [11] was 0.151 (inactive).
On to `COCCOC(=O)N1C(=O)[C@@]2(c3cc(C#CCC(C(=O)OC)C(=O)OC)ccc31)[C@H](c1ccccc1OCCO)N1[C@H](c3ccccc3)[C@H](c3ccccc3)OC(=O)[C@H]1[C@@H]2C(=O)N1CCc2cc(OC)c(OC)cc2C1`, for which the composite z-score in experiment [1] is 1.2; in experiment [3] it was 0.958; in experiment [4], 1.54; in [5], 0.0013; in experiment [6], -0.363; in experiment [7], -0.148. The composite z-score in experiment [8] was -0.289; in [9], 0.496; in [10] it was 0.942; with Albumin (Bos taurus) it was 0.534; in [12], 0.134; in experiment [13], -0.16. Moreover, the composite z-score worked out at 0.45 in experiment [14]; 0.833 in experiment [15]; 0.211 in experiment [16]; 1.29 in the experiment with Sam68 (KHDRBS1); 0.787 in experiment [17]; 1.16 in experiment [18]. The compound further registered a z-score in [2] of -1.79. In addition, the composite Z-score in experiment [11] was 0.405 (inactive).
Consider `O=C1OCCC=C[C@H]2OC34C=CCN(Cc5ccccc5)C(=O)[C@H]3N(CCCCCO)C(=O)[C@@H]4C12` (stereo not given in full), for which the composite z-score in experiment [1] is 1.1; in [3] it was -1.24; in [4] it was -0.565; in [5] it was 0.13; in experiment [6], -0.091; in experiment [7], -0.154. The composite z-score was -0.177 in experiment [8]; 1.95 in experiment [9]; -1.06 in experiment [10]; 0.863 with Albumin (Bos taurus); -0.28 in experiment [12]; -0.173 in experiment [13]. In addition, the composite z-score in experiment [14] was 0.763; in experiment [15], 2.1; in [16] it was 0.743; in the experiment with Sam68 (KHDRBS1), 0.954; in experiment [17], -1.32; in experiment [18], -0.262. Also, the z-score in [2] is -0.481. Besides, in experiment [11], the composite Z-score is 0.452 (inactive).
In the case of `CC(C)C(O)C1C=CC2C(=O)N(c3ccccc3)C(=O)C2N1Nc1ccc(C#N)cc1` (stereo not given), the composite z-score in experiment [1] is 0.931; in experiment [3], 1.11; in experiment [4], 0.875; in [5], 0.717; in experiment [6], -0.0522; in [7], -0.452. Also, the composite z-score in experiment [8] came to 0.843; in experiment [9] it was 0.892; in [10], 1.36; in the experiment with Albumin (Bos taurus) it was 1.03; in experiment [12], 0.276; in [13] it was 0.0883. For the same compound, the composite z-score in experiment [14] is 0.842; in experiment [15], 2.73; in [16], 0.997; in the experiment on Sam68 (KHDRBS1) it was 1.26; in experiment [17], -0.387; in experiment [18] it was 1.19. Moreover, the z-score in [2] amounted to 0.993. Also, the composite Z-score in experiment [11] was 2.09 (inactive).
As for `CCOC(=O)C1=CC[C@@H](c2ccccc2)N(S(=O)(=O)c2ccc(C)cc2)[C@H]1C(=O)OCC`, the composite z-score in experiment [1] is 0.841; in experiment [3], -0.0319; in experiment [4], 0.784; in experiment [5], 0.289; in experiment [6], 0.177; in experiment [7], 0.77. Also, the composite z-score amounted to 0.137 in [8]; 0.962 in [9]; 0.384 in experiment [10]; 0.744 with Albumin (Bos taurus); 0.421 in experiment [12]; 0.144 in experiment [13]. Further, the composite z-score in [14] is 0.413; in experiment [15], 1.22; in [16], 0.748; with Sam68 (KHDRBS1) it was 1.12; in experiment [17], -0.361; in [18], -0.515. Besides, in experiment [2], the z-score was -3.08. In experiment [11], the composite Z-score is 0.615 (inactive).
With `COc1cc2c(cc1O)C(C)N(Cc1cccc(OC(F)(F)F)c1)CC2` (stereo not given), the composite z-score in experiment [1] was 1.37; in [3], -0.442; in experiment [4], 0.854; in experiment [5], 0.938; in experiment [6] it was -0.0445; in [7], 0.0326. Moreover, the composite z-score is 0.582 in [8]; 1.67 in experiment [9]; 0.514 in [10]; 0.986 with Albumin (Bos taurus); -0.0204 in experiment [12]; -0.0839 in experiment [13]. Also, the composite z-score is 0.662 in experiment [14]; 2.23 in [15]; 0.572 in [16]; 0.851 in the experiment on Sam68 (KHDRBS1); -0.236 in experiment [17]; 0.446 in [18]. Further, the z-score in experiment [2] was -0.815. For the same compound, the composite Z-score in [11] is 0.414 (inactive).
As for `C=CCN1C(=O)[C@]2(O[C@H](CCO)[C@@H]([Si](C)(C)c3ccc(OC)cc3)[C@@H]2C)c2cc(NC(=O)[C@H](C)O)ccc21`, the composite z-score in experiment [1] was 0.942; in experiment [3], 0.0707; in experiment [4] it was 0.737; in [5], -0.217; in experiment [6] it was -0.0799; in [7] it was 0.13. Further, the composite z-score in [8] was -0.204; in experiment [9] it was 0.925; in [10] it was 0.69; with Albumin (Bos taurus), 0.851; in [12], 0.0203; in experiment [13], -0.0666. Further, the composite z-score in [14] came out at 0.56; in experiment [15] it was 1.39; in experiment [16], 0.371; in the experiment on Sam68 (KHDRBS1) it was 1.31; in experiment [17], 0.174; in [18] it was 1.01. Besides, the z-score in [2] was -4.97. Moreover, the composite Z-score in [11] was 1.31 (inactive).
Take `O=C1C2C=CC(C(O)c3ccc(B(O)O)cc3)N(Nc3ccccc3)C2C(=O)N1c1ccccc1` (stereo not given): the composite z-score in experiment [1] was 0.0036; in experiment [3], -0.158; in [4], 0.883; in experiment [5], 0.665; in [6], -0.0944; in experiment [7] it was 0.151. Further, the composite z-score was 0.162 in experiment [8]; 0.949 in experiment [9]; 0.402 in experiment [10]; 0.764 in the experiment with Albumin (Bos taurus); 0.127 in experiment [12]; -0.0438 in experiment [13]. Moreover, the composite z-score is 0.793 in experiment [14]; 0.408 in experiment [15]; -0.0389 in [16]; -0.346 in the experiment with Sam68 (KHDRBS1); -0.0149 in experiment [17]; -0.874 in [18]. This compound displayed a z-score in [2] of -1.49. Further, the composite Z-score in [11] is 0.387 (inactive).
